The supplement of paper PMC10849652
Targets with a hit are over-represented here; the source holds about 7,900 in all. About 0.6% of all pairs of compound and target were hits.

Assays:
Assay in all cases: log2 fold change, soluble protein after heating vs DMSO (PISA); higher = thermal stabilisation; K562 cells, 10 uM, 30 min; active = over 0.2 and 3.5 SD of the protein, either way, in both replicates (recomputed)
[1] = compound: CN1CCN(CCOc2cc(OC3CCOCC3)c3c(Nc4c(Cl)ccc5c4OCO5)ncnc3c2)CC1 [saracatinib]
In short: (§1)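 Soluble protein was quantified by TMTpro 16plex LC-MS/MS after channel sums were equalised. It was obtained as the supernatant after 21,000xg for 90 min from pooled aliquots of K562 cells (2×10^6 cells/mL, 10 μM compound, 30 min) heated for 3 min across 48°C-58°C and extracted in PBS with 0.5% NP-40 at 4°C. Thermal stability values are relative to control samples and come from duplicates. They are given as log2 fold changes.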

[2] = compound: CN1CCN(c2nc(C3=C(c4c[nH]c5ccccc45)C(=O)NC3=O)c3ccccc3n2)CC1 [sotrastaurin]
In short: as §1

[3] = compound: CN1CC[C@H](c2c(O)cc(O)c3c(=O)cc(-c4ccccc4Cl)oc23)[C@H](O)C1 [alvocidib]
In short: as §1

[4] = compound: CN1CCc2c(c3ccccc3n2Cc2ccc(C(=O)NO)cc2)C1 [Tubastatin A]
In short: as §1

[5] = compound: CNC(=O)C1=CC=CC=C1NC2=NC(=NC=C2Cl)NC3=C(C=C(C=C3)N4CCOCC4)OC
In short: as §1

[6] = compound: CNC(=O)c1ccc(Nc2ncc(C(F)(F)F)c(NCc3nccnc3N(C)S(C)(=O)=O)n2)cc1 [defactinib]
In short: as §1

[7] = compound: CNCc1ccc(-c2[nH]c3cc(F)cc4c3c2CCNC4=O)cc1 [rucaparib]
In short: as §1

[8] = compound: CNc1nc(-c2ccc3c(N)n[nH]c3c2)cc(N2C[C@@H](C(=O)NC3CCCCC3)CC[C@H]2C)n1
In short: as §1

[9] = compound: COC(=O)N[C@@H](C)CNc1nccc(-c2cn(C(C)C)nc2-c2cc(Cl)cc(NS(C)(=O)=O)c2F)n1 [encorafenib]
In short: as §1

[10] = compound: COC(=O)[C@H](CCSC)NC(=O)C1=C(C=C(C=C1)NC[C@H](CS)N)C2=CC=CC=C2
In short: as §1

[11] = compound: COC1=CC=C(C=C1)CN2C=CC3=C2C=C(C=C3)C(=O)NO
In short: as §1

[12] = compound: CON(C)C(=O)N1N=C(c2cc(F)ccc2F)S[C@@]1(CCCN)c1ccccc1 [filanesib]
In short: as §1

[13] = compound: CO[C@H]1C[C@@H]2CC[C@@H](C)[C@@](O)(O2)C(=O)C(=O)N2CCCC[C@H]2C(=O)O[C@H]([C@H](C)C[C@@H]2CC[C@H](n3cnnn3)[C@H](OC)C2)CC(=O)[C@H](C)/C=C(\C)[C@@H](O)[C@@H](OC)C(=O)[C@H](C)C[C@H](C)/C=C/C=C/C=C/1C [zotarolimus]
In short: as §1

[14] = compound: COc1cc(C(=O)O)ccc1NC(=O)[C@@H]1N[C@@H](CC(C)(C)C)[C@](C#N)(c2ccc(Cl)cc2F)[C@H]1c1cccc(Cl)c1F [idasanutlin]
In short: as §1

[15] = compound: COc1cc(Nc2ncc3c(n2)-c2ccc(Cl)cc2C(c2c(F)cccc2OC)=NC3)ccc1C(=O)O [alisertib]
In short: as §1

[16] = compound: COc1cc2nc(-c3cc(F)ccc3O)nc(N[C@@H]3CNC[C@H]3C(C)(C)O)c2cc1OC
In short: as §1

[17] = compound: COc1cc2ncnc(Nc3ccc(F)c(Cl)c3)c2cc1OCCCN1CCOCC1 [gefitinib]
In short: as §1

[18] = compound: COc1cccc2cc(-c3nc([C@H]4CC[C@H](C(=O)O)CC4)n4ncnc(N)c34)[nH]c12
In short: as §1

[19] = compound: CS(=O)(=O)CCNCc1ccc(-c2ccc3ncnc(Nc4ccc(OCc5cccc(F)c5)c(Cl)c4)c3c2)o1 [lapatinib]
In short: as §1

[20] = compound: CS(=O)(=O)N1CCN(Cc2cc3nc(-c4cccc5[nH]ncc45)nc(N4CCOCC4)c3s2)CC1 [pictilisib]
In short: as §1

Sequence of UniProt O95782 (O95782 whole entry, looked up): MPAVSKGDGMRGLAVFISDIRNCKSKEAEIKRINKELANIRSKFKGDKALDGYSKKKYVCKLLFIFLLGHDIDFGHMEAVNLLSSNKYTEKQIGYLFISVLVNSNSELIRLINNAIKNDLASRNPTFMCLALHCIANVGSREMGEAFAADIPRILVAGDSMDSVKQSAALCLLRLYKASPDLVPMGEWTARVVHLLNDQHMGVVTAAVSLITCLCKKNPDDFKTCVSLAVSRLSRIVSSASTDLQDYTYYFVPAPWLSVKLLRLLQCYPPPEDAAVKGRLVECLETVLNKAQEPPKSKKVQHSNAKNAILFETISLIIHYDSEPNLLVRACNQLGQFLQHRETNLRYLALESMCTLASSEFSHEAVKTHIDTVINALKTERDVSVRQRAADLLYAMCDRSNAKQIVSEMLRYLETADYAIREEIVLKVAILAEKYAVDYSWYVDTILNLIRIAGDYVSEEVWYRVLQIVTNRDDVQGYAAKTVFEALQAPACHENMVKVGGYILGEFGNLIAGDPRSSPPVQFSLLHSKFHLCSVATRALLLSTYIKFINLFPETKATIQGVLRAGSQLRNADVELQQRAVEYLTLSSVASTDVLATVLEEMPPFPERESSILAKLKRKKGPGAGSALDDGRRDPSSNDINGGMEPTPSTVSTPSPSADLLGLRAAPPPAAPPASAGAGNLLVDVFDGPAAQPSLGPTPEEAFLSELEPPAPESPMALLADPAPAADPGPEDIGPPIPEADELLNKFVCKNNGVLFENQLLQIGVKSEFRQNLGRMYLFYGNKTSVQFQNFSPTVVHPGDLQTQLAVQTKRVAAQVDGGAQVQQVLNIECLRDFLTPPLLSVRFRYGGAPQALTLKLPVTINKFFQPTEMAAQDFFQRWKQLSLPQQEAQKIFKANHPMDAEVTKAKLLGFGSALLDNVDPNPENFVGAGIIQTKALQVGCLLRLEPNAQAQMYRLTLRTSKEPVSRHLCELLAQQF
Sequence of UniProt Q9UI12 (Q9UI12 whole entry, looked up): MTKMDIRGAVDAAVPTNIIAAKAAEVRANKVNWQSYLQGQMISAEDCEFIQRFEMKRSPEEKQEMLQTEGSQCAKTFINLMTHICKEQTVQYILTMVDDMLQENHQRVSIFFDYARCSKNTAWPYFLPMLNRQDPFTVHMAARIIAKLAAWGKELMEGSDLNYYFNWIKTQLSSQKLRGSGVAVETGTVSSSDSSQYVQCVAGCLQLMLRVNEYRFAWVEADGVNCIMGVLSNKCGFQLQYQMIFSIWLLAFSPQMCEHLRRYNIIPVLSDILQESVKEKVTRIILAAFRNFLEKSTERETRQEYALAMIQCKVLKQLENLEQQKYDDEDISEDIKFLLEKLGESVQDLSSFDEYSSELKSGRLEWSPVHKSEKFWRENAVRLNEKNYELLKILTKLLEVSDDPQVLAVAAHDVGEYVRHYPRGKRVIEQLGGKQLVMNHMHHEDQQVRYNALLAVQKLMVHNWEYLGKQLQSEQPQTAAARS
Sequence of UniProt Q14137 (Q14137 whole entry, looked up): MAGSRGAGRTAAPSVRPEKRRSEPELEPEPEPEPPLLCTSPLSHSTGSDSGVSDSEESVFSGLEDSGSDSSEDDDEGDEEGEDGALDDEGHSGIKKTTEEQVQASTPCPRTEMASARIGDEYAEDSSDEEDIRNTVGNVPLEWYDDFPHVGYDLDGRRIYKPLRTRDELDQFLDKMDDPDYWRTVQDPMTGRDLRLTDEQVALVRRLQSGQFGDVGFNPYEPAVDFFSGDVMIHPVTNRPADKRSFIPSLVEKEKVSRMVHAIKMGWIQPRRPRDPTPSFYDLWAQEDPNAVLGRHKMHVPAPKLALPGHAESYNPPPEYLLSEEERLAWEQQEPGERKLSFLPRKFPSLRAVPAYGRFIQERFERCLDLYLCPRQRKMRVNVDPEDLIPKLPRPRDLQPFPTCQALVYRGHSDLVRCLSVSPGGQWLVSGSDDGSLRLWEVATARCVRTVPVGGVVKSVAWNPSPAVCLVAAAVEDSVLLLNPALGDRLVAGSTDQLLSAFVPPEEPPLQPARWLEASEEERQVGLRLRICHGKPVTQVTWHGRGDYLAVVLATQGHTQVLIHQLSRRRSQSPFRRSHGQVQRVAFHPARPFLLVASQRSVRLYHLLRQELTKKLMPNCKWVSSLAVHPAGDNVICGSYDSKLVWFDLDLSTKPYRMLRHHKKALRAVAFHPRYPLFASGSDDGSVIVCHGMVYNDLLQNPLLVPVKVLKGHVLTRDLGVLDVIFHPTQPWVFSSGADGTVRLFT
Sequence of UniProt Q9UBL3 (Q9UBL3 whole entry, looked up): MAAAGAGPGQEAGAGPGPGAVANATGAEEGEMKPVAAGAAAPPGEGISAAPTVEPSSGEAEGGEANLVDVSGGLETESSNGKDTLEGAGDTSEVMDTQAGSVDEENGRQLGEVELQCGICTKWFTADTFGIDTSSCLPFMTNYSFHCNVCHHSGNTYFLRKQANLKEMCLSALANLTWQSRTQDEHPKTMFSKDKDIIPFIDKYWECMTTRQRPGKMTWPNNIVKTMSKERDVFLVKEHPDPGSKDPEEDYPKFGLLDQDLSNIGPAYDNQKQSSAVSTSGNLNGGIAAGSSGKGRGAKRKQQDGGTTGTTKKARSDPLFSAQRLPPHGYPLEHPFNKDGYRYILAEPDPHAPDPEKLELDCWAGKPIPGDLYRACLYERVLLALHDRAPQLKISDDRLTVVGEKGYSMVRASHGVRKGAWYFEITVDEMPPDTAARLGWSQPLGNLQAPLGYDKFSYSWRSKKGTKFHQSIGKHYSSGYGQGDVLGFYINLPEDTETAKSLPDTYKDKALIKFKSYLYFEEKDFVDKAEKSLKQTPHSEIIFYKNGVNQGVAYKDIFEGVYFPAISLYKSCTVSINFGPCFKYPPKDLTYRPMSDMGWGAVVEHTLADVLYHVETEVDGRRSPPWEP
Sequence of UniProt Q9P287 (Q9P287 whole entry, looked up): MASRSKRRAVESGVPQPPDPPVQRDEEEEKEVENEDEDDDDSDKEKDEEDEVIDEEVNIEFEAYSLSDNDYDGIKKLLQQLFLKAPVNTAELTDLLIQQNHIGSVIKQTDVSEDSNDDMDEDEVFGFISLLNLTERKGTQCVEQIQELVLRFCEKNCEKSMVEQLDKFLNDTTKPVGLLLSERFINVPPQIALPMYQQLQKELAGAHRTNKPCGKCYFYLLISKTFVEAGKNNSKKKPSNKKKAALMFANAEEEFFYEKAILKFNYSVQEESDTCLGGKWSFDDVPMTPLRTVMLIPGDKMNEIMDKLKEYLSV
Sequence of UniProt O60488 (O60488 whole entry, looked up): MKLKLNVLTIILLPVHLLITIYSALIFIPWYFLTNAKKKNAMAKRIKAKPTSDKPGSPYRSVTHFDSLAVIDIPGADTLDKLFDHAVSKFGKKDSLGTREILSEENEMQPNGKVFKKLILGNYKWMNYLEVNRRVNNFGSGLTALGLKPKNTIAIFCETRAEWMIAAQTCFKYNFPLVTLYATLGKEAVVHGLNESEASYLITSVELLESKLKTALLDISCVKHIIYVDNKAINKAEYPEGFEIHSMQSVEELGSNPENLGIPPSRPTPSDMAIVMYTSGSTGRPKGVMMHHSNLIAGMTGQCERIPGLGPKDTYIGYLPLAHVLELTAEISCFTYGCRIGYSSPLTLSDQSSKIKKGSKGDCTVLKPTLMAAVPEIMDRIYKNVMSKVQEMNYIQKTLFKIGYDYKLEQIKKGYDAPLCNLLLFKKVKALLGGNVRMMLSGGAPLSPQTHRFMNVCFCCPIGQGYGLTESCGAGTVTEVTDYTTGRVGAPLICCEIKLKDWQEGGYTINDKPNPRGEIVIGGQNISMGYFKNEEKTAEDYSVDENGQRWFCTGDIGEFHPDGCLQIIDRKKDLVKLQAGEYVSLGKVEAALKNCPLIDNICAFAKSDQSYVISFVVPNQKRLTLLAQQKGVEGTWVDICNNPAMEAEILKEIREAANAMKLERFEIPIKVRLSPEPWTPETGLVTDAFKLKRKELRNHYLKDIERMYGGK
Sequence of UniProt P55263 (P55263 whole entry, looked up): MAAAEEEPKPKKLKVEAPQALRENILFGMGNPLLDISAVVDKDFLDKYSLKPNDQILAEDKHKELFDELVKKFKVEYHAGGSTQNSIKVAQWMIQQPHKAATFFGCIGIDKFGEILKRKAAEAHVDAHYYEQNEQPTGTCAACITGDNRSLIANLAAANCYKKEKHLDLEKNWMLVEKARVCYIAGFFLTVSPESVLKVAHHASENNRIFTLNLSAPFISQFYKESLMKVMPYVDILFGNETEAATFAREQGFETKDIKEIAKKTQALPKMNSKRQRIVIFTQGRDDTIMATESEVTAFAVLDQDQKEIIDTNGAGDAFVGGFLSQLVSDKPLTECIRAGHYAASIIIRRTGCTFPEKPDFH
Sequence of UniProt P11117 (P11117 whole entry, looked up): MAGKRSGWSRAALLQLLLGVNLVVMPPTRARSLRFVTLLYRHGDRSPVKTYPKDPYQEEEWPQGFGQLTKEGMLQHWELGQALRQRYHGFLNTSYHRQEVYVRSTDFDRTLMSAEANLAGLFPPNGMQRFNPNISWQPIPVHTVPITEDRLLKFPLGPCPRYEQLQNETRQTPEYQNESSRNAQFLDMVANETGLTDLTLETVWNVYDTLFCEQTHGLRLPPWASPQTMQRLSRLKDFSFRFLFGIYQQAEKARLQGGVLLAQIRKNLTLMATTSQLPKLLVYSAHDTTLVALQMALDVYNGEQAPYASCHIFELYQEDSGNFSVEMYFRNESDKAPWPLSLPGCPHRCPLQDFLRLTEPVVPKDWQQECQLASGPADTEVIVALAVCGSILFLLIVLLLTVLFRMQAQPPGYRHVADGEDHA
Sequence of UniProt Q6QNY0 (Q6QNY0 whole entry, looked up): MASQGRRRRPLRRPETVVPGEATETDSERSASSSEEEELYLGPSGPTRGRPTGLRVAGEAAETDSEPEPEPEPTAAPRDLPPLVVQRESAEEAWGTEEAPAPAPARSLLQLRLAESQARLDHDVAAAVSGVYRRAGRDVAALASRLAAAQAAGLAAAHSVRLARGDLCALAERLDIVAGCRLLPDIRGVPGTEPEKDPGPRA

Target | log2 fold change [1] | log2 fold change [2] | log2 fold change [3] | log2 fold change [4] | log2 fold change [5] | log2 fold change [6] | log2 fold change [7] | log2 fold change [8] | log2 fold change [9] | log2 fold change [10] | log2 fold change [11] | log2 fold change [12] | log2 fold change [13] | log2 fold change [14] | log2 fold change [15] | log2 fold change [16] | log2 fold change [17] | log2 fold change [18] | log2 fold change [19] | log2 fold change [20]
ARGLU1 (UniProt Q9NWB6) | 0.016 (inactive) | 0.091 (inactive) | 0.014 (inactive) | 0.003 (inactive) | -0.365 (inactive) | -0.04 (inactive) | -0.026 (inactive) | -0.028 (inactive) | -0.006 (inactive) | 0.077 (inactive) | 0.066 (inactive) | 0.207 (inactive) | 0.025 (inactive) | 0.171 (inactive) | -0.13 (inactive) | 0.05 (inactive) | 0.212 (inactive) | 0.031 (inactive) | 0.062 (inactive) | -0.027 (inactive)
AGO1 (UniProt Q9UL18) | -0.066 (inactive) | -0.307 (inactive) | 0.141 (inactive) | -0.164 (inactive) | -0.039 (inactive) | -0.03 (inactive) | 0.16 (inactive) | -0.085 (inactive) | 0.086 (inactive) | -0.036 (inactive) | -0.107 (inactive) | -0.015 (inactive) | -0.069 (inactive) | 0.009 (inactive) | 0.05 (inactive) | -0.031 (inactive) | -0.119 (inactive) | -0.029 (inactive) | 0.061 (inactive) | -0.002 (inactive)
BLOC1S3 (UniProt Q6QNY0) | 0.049 (inactive) | 0.034 (inactive) | 0.015 (inactive) | -0.064 (inactive) | -0.05 (inactive) | -0.044 (inactive) | -0.047 (inactive) | -0.031 (inactive) | -0.035 (inactive) | 0.028 (inactive) | -0.013 (inactive) | -0.066 (inactive) | -0.014 (inactive) | -0.149 (inactive) | 0.005 (inactive) | -0.018 (inactive) | 0.048 (inactive) | 0.058 (inactive) | -0.007 (inactive) | 0.126 (inactive)
ADK (UniProt P55263) | 0.158 (inactive) | 0.26 (inactive) | 0.305 (inactive) | -0.007 (inactive) | 0.119 (inactive) | 0.055 (inactive) | -0.021 (inactive) | -0.017 (inactive) | -0.044 (inactive) | 0.002 (inactive) | -0.009 (inactive) | -0.013 (inactive) | -0.014 (inactive) | -0.083 (inactive) | -0.037 (inactive) | 0.015 (inactive) | 0.199 (inactive) | 0.007 (inactive) | 0.21 (inactive) | 0.167 (inactive)
BOP1 (UniProt Q14137) | 0.011 (inactive) | -0.043 (inactive) | -0.082 (inactive) | -0.013 (inactive) | 0.015 (inactive) | -0.157 (inactive) | 0.066 (inactive) | -0.016 (inactive) | 0.155 (inactive) | 0.046 (inactive) | -0.059 (inactive) | 0.161 (inactive) | 0.054 (inactive) | 0.077 (inactive) | -0.131 (inactive) | -0.085 (inactive) | 0.017 (inactive) | -0.012 (inactive) | -0.034 (inactive) | 0 (inactive)
AP2A1 (UniProt O95782) | 0.049 (inactive) | 0.001 (inactive) | 0.027 (inactive) | 0.001 (inactive) | 0.004 (inactive) | 0.012 (inactive) | 0.01 (inactive) | -0.047 (inactive) | 0.032 (inactive) | -0.038 (inactive) | 0.044 (inactive) | 0.045 (inactive) | 0.033 (inactive) | 0.027 (inactive) | -0.041 (inactive) | 0.008 (inactive) | 0.025 (inactive) | 0.005 (inactive) | 0.027 (inactive) | -0.042 (inactive)
ARL1 (UniProt P40616) | 0.117 (inactive) | -0.049 (inactive) | -0.068 (inactive) | 0.031 (inactive) | -0.017 (inactive) | 0.03 (inactive) | -0.012 (inactive) | 0.058 (inactive) | 0.117 (inactive) | -0.178 (inactive) | -0.007 (inactive) | -0.155 (inactive) | 0.03 (inactive) | -0.254 (active) | -0.124 (inactive) | -0.042 (inactive) | 0.047 (inactive) | 0.042 (inactive) | 0.117 (inactive) | -0.135 (inactive)
ASH2L (UniProt Q9UBL3) | 0.023 (inactive) | -0.025 (inactive) | -0.035 (inactive) | 0.052 (inactive) | 0.023 (inactive) | -0.12 (inactive) | 0.012 (inactive) | -0.036 (inactive) | 0.037 (inactive) | -0.009 (inactive) | 0.019 (inactive) | 0.044 (inactive) | 0.096 (inactive) | 0.021 (inactive) | -0.034 (inactive) | 0.035 (inactive) | 0.004 (inactive) | -0.014 (inactive) | -0.011 (inactive) | 0.039 (inactive)
ACP2 (UniProt P11117) | 0.026 (inactive) | 0.022 (inactive) | 0.003 (inactive) | -0.036 (inactive) | -0.006 (inactive) | 0.01 (inactive) | -0.089 (inactive) | -0.055 (inactive) | 0.018 (inactive) | -0.006 (inactive) | -0.034 (inactive) | -0.121 (inactive) | -0.016 (inactive) | -0.026 (inactive) | 0.036 (inactive) | -0.002 (inactive) | 0.001 (inactive) | 0.053 (inactive) | 0.038 (inactive) | -0.031 (inactive)
ACACB (UniProt O00763) | -0.166 (inactive) | -0.383 (inactive) | 0.033 (inactive) | 0.087 (inactive) | -0.083 (inactive) | 0.016 (inactive) | 0.291 (inactive) | 0.228 (inactive) | 0.089 (inactive) | -0.137 (inactive) | -0.019 (inactive) | 0.258 (inactive) | 0.132 (inactive) | -0.042 (inactive) | -0.168 (inactive) | 0.039 (inactive) | -0.02 (inactive) | -0.371 (inactive) | 0.068 (inactive) | 0.038 (inactive)
APPL1 (UniProt Q9UKG1) | 0.029 (inactive) | -0.004 (inactive) | -0.179 (inactive) | 0.002 (inactive) | 0.027 (inactive) | 0.037 (inactive) | -0.095 (inactive) | -0.03 (inactive) | 0.03 (inactive) | -0.029 (inactive) | -0.024 (inactive) | 0.069 (inactive) | 0.018 (inactive) | -0.076 (inactive) | -0.001 (inactive) | 0.079 (inactive) | -0.106 (inactive) | -0.023 (inactive) | -0.025 (inactive) | 0.033 (inactive)
ATP6V1H (UniProt Q9UI12) | -0.047 (inactive) | -0.015 (inactive) | -0.065 (inactive) | 0.046 (inactive) | -0.016 (inactive) | -0.042 (inactive) | 0.016 (inactive) | 0.054 (inactive) | 0.016 (inactive) | -0.043 (inactive) | 0.035 (inactive) | -0.106 (inactive) | 0.055 (inactive) | -0.067 (inactive) | -0.1 (inactive) | -0.064 (inactive) | -0.121 (inactive) | -0.073 (inactive) | -0.009 (inactive) | -0.063 (inactive)
BCCIP isoform 2 (UniProt Q9P287) | -0.004 (inactive) | -0.044 (inactive) | 0.031 (inactive) | -0.036 (inactive) | 0.013 (inactive) | -0.019 (inactive) | 0.087 (inactive) | -0.005 (inactive) | 0.037 (inactive) | -0.024 (inactive) | -0.059 (inactive) | 0.05 (inactive) | -0.002 (inactive) | -0.021 (inactive) | 0.024 (inactive) | 0.021 (inactive) | 0 (inactive) | 0.026 (inactive) | -0.007 (inactive) | -0.021 (inactive)
AK6 (UniProt Q9Y3D8) | -0.154 (inactive) | -0.121 (inactive) | -0.045 (inactive) | 0.03 (inactive) | 0.018 (inactive) | -0.095 (inactive) | 0.092 (inactive) | -0.053 (inactive) | 0.095 (inactive) | -0.09 (inactive) | 0.009 (inactive) | -0.052 (inactive) | 0.003 (inactive) | 0.012 (inactive) | -0.035 (inactive) | 0.053 (inactive) | 0.03 (inactive) | 0.006 (inactive) | -0.049 (inactive) | -0.01 (inactive)
ACSL4 (UniProt O60488) | -0.128 (inactive) | -0.086 (inactive) | 0.033 (inactive) | 0.071 (inactive) | 0.05 (inactive) | -0.041 (inactive) | 0.069 (inactive) | 0.043 (inactive) | 0.094 (inactive) | -0.024 (inactive) | 0.09 (inactive) | -0.071 (inactive) | -0.058 (inactive) | -0.113 (inactive) | -0.006 (inactive) | -0.105 (inactive) | 0.075 (inactive) | -0.053 (inactive) | 0.052 (inactive) | 0.052 (inactive)
ANP32E (UniProt Q9BTT0) | 0.006 (inactive) | -0.105 (inactive) | -0.109 (inactive) | 0.052 (inactive) | 0.041 (inactive) | -0.239 (inactive) | -0.108 (inactive) | -0.06 (inactive) | 0.159 (inactive) | -0.022 (inactive) | 0.027 (inactive) | 0.011 (inactive) | 0.066 (inactive) | 0.061 (inactive) | 0.045 (inactive) | -0.039 (inactive) | 0.021 (inactive) | -0.027 (inactive) | -0.011 (inactive) | 0.06 (inactive)
